Most compounds without a hit are left out; they make up all but 27% or so of the library.
CYP2C9 inh – blockers of cytochrome P450 2C9 activity – biochemical, luminescence, ADME assay, primary screen. actives 20% (n = 96,000). inhibition, % at 5 µM. CYP2C9 Supersomes, luciferin-H conversion. P11712;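 active = blocking of liver enzyme CYP2C9 beyond about 50% at 5 µM, limit read from the data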
Target sequence (P11712 whole entry, looked up): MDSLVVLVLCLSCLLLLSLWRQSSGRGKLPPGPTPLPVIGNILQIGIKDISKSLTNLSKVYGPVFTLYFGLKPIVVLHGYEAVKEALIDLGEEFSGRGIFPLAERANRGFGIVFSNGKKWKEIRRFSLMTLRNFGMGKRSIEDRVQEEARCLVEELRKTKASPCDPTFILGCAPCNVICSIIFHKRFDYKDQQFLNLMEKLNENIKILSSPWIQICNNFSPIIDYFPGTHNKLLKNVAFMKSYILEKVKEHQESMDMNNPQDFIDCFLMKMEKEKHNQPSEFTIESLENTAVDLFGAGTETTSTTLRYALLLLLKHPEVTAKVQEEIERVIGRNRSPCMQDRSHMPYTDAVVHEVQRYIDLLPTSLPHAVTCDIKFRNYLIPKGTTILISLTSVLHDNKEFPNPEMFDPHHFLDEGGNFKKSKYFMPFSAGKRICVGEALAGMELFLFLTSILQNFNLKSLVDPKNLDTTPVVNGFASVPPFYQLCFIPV
CYP2C19 activ – human CYP2C19 activators, primary screen, biochemical, luminescence. Cytochrome P450 2C19 (Homo sapiens), P33261. recombinant CYP2C19, luciferin-H EGE luminescence; stronger effect = higher value; 0 = fully inhibited enzyme, 1 = untreated enzyme. activation factor at 5 µM. 96,000 tested, under 10 active. AID 1025, 2008;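 active = activation factor of at least 2 at 5 µM in the primary screen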
sEH activator – soluble epoxide hydrolase activators, primary screen, biochemical, human sEH | Bifunctional epoxide hydrolase 2 (Homo sapiens), P34913 | purified human sEH enzymatic activity, activator screen | activation, % at 2 µM | actives 0.04% (n = 91,000); in the data active = activation above about 37%
sEH inh – soluble epoxide hydrolase inhibitors, primary screen, biochemical, human sEH; Bifunctional epoxide hydrolase 2 (Homo sapiens), P34913; recombinant human sEH enzymatic activity assay; inhibition, % at 2 µM; actives 0.34% (n = 91,000); AID 707, 2007; in the data active = inhibition above about 80%
CYP2C19 inh – blockers of cytochrome P450 2C19 activity – biochemical, luminescence, ADME assay, primary screen | P33261 | CYP2C19 Supersomes, luciferin-H EGE luminescence, 30 min | inhibition, % at 5 µM | actives 21% (n = 96,000);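 active = CYP2C19 inhibition above a set limit at 5 µM in the primary screen, cut at about 50% in these data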
CYP2C9 act – human CYP2C9 activators, primary screen, biochemical, luminescence | recombinant CYP2C9, luciferin-H conversion; stronger effect = higher value; factor 1 = untreated enzyme, 0 = blocked | activation factor at 5 µM | actives 1.4% (n = 96,000) | AID 1024, 2008;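 active = activation factor of 2 or more for CYP2C9 at a 5 µM dose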
A number is an active result; n = inactive; x = no result given.

SMILES	CYP2C9 inh	CYP2C19 activ	sEH activator	sEH inh	CYP2C19 inh	CYP2C9 act
CC(C)c1ccc(C2C3CSCC=C3C(C#N)=C(N)C2(C#N)C#N)cc1 (configuration not stated)	100	n	n	n	67	n
CC1(c2ccc(Cl)c(Cl)c2)NC(=S)N2C1NC(=S)N2c1ccccc1 (configuration not stated)	n	n	n	n	78.3	n
CN1c2ccccc2-c2nc3ccccc3n2C1c1ccncc1 (configuration not stated)	95.1	n	n	n	95.8	n
N#Cc1ccc(OCC(=O)NCCc2ccc(S(N)(=O)=O)cc2)cc1	n	n	n	n	n	n
COc1ccc(CCCc2nnc(SCC(=O)Nc3cc(C)ccc3C)o2)cc1	63	n	n	n	n	n
O=C(O)CCC(=O)Nc1ccc(OCC(=O)O)cc1	n	n	n	n	n	n
Cc1cc(C(=O)CSc2nnc(-c3ccc(F)cc3)o2)c(C)n1CC1COc2ccccc2O1 (configuration not stated)	54	n	n	n	n	n
CCCOc1ccc(C2C(C(=O)c3ccc(C)o3)=C(O)C(=O)N2Cc2cccnc2)cc1 (configuration not stated)	59.1	n	n	n	n	n
CC(C)C(=O)N1CCN(c2ccc(NC(=O)c3ccc4c(c3)OCCO4)cc2Cl)CC1	n	n	n	n	n	n
CCc1ccccc1NC(=O)CSc1nc2c(c(-c3ccco3)c1C#N)CCCC2	n	n	n	n	88	n
O=C(NC1CCCc2ccccc21)C1CCN(S(=O)(=O)c2cnc[nH]2)CC1 (configuration not stated)	69.7	n	n	n	n	n
O=C(Nc1ccc(N2CCOCC2)cc1)c1ccncc1	x	x	n	n	x	x
COc1ccc(C)cc1S(=O)(=O)N(C)CC(=O)N1CCCCCC1	n	n	n	n	n	n
COc1ccc2[nH]c(=O)c(C(c3nnnn3C3CCCC3)N3CCN(Cc4ccc5c(c4)OCO5)CC3)cc2c1 (configuration not stated)	84	n	n	n	n	n
Cn1cc(C(=O)c2ccc(Cl)cc2Cl)cc1C(=O)N/N=C(\N)COc1ccc(Cl)cc1Cl	86	n	n	n	n	n
COC(=O)Nc1ccc(S(=O)(=O)N2CCCC(C(=O)Nc3cccc4c3OCCO4)C2)cc1 (configuration not stated)	83	n	n	n	64	n
Fc1ccc2c(c1)C(c1ccncc1)=NNC(c1cccnc1)=N2	54	n	n	n	51	n
CCCC1(C(=O)OCC)NC(c2ccc(OC)cc2OC)C2C(=O)N(c3ccc4c(c3)OCCO4)C(=O)C21 (configuration not stated)	x	x	n	n	x	x
Cc1noc(C)c1COC(=O)CN(C)S(=O)(=O)c1ccc(Cl)cc1	n	n	x	x	n	n
O=C(CSc1nc2ccccc2c(=O)n1Cc1ccco1)N1CCCCCC1	94.6	n	n	n	57.8	n
COC(=O)c1[nH]c2c(c1C)C(=O)CC(c1cc(OC)ccc1OC)C2 (configuration not stated)	n	n	n	n	n	n
COC(=O)c1ccc2c(c1O)C(=O)c1ccccc1C2=O	n	n	n	n	59.5	n
COc1cc(OC)cc(C(=O)NC(=S)Nc2cccnc2)c1	77.8	n	n	n	76.2	n
O=C(CSc1nnc(Cc2ccccc2)n1C1CCCCC1)N1CCOCC1	n	n	n	n	n	n
CC(=O)N1CCN(C(=O)CCc2c[nH]c3ccccc23)CC1	n	n	n	n	n	n
SMILES	CYP2C9 inh	CYP2C19 activ	sEH activator	sEH inh	CYP2C19 inh	CYP2C9 act
CC1Cc2ccccc2N1c1ncnc2c1nnn2Cc1ccccc1Cl (configuration not stated)	x	x	n	n	x	x
COC(=O)c1cc(OC)c(OC)cc1NC(=O)Nc1ccc(OC)cc1OC	83.6	n	n	n	68.4	n
O=C(c1cccc(F)c1)N1CCN(Cc2c[nH]c3ccccc23)CC1	n	n	x	x	n	n
COc1ccc(/C=N\NC(=O)/C(=C\Nc2nccc(C)n2)NC(=O)c2ccccc2)cc1	76	n	n	n	n	n
CCC(C)NC(=O)CSc1ccc(NC(C)=O)cc1 (configuration not stated)	n	n	n	n	n	n
O=C(Nc1nnc(-c2ccccc2Cl)o1)c1cccnc1	82.1	n	n	n	n	n
CCCNS(=O)(=O)c1ccc(Oc2ncc(C(F)(F)F)cc2Cl)cc1	67	n	n	n	87	n
Nn1c(CSc2ccccn2)nc2ccccc2c1=O	n	n	n	n	n	n
O=C(COC(=O)CCNS(=O)(=O)c1ccc2c(c1)OCCO2)NC1CCCc2ccccc21 (configuration not stated)	n	n	x	x	62	n
Cc1ccc(Nc2nc(Cl)nc(N(C)C#N)n2)cc1	n	n	n	n	n	n

High-throughput results from PubChem BioAssay.
